A number with no mark means an inactive call. For some assays here: Results with a measured potency or affinity are listed apart. Active and inactive are the calls of the source. Unless noted, no rule for the calls is given here.
Tests used:
[1] = antimalarial activity against Dd2 strain (AID 2302;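 active = growth inhibition above 50% at the single 2 µM test dose, taken to imply half-maximal potency below 2 µM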;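 also: 0% = DMSO untreated growth and 100% = chloroquine plus artemisinin killed control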); details: P. falciparum Dd2 in RBCs, LDH growth readout, 72 h; at 2 µM; stronger effect = higher value
[2] = human hepatoma cell viability loss – ATP luminescence, cytotoxicity control for P. falciparum antimalarial project, primary screen (AID 2303;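 active = inhibition above 50%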;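 also: 0% = DMSO wells and 100% = digitonin-killed cells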); details: HepG2 viability, 24-48 h, at 10 µM, stronger effect = higher value
[3] = target: L-lactate dehydrogenase (Plasmodium falciparum (isolate CDC / Honduras)) (UniProt Q27743); assay: PfLDH activity inhibition – cell lysate, 3D7 strain, counter-screen for P. falciparum growth inhibition project (AID 2304);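 also: 0% = vehicle and 100% = reference inhibitor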; details: P. falciparum 3D7 crude extract, LDH APAD/NBT absorbance; at 2 µM; stronger effect = higher value
[4] = inhibition of 3D7 malaria parasite growth – strain 3D7 (AID 2306);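 also: 0% = DMSO wells and 100% = chloroquine plus artemisinin control wells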; details: P. falciparum 3D7 erythrocytic growth, LDH absorbance, 72 h; at 2 µM; stronger effect = higher value
[5] = target: Calcium-dependent protein kinase 1 (Plasmodium falciparum (isolate 3D7)) (UniProt P62344); assay: PfCDPK1 kinase inhibitors, biochemical, TCAMS library (AID 1159585; cut-off not given, nearly all actives have IC50 up to about 0.98 µM;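 also: inhibitors leave more ATP so luminescence rises with inhibition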); details: recombinant PfCDPK1, Kinase-Glo ATP depletion luminescence
[6] = target: Plasmodium falciparum protein kinase 6 (PK6, PF3D7_1337100) (UniProt Q8IDW1); assay: PfPK6 kinase inhibitors, biochemical, TCAMS library (AID 1159586); details: recombinant PfPK6, Kinase-Glo ATP depletion luminescence
[7] = target: Protein kinase 7 (PK7), Plasmodium falciparum 3D7 (PF3D7_0213400) (UniProt Q7YTF7); assay: inhibition of Plasmodium PK7 catalytic activity – biochemical, TCAMS antimalarial set, Kinase-Glo luminescence (AID 1159587); details: recombinant PfPK7, Kinase-Glo ATP depletion luminescence
[8] = target: Calcium-dependent protein kinase 4 (Plasmodium falciparum (isolate 3D7)) (UniProt Q8IBS5); assay: PfCDPK4 kinase inhibitors, biochemical, TCAMS library (AID 1159588; cut-off not given, nearly all actives have IC50 up to about 0.91 µM); details: recombinant PfCDPK4, Kinase-Glo ATP depletion luminescence
Chain of Calcium-dependent protein kinase 4 (Plasmodium falciparum (isolate 3D7)) (Q8IBS5 whole entry, looked up): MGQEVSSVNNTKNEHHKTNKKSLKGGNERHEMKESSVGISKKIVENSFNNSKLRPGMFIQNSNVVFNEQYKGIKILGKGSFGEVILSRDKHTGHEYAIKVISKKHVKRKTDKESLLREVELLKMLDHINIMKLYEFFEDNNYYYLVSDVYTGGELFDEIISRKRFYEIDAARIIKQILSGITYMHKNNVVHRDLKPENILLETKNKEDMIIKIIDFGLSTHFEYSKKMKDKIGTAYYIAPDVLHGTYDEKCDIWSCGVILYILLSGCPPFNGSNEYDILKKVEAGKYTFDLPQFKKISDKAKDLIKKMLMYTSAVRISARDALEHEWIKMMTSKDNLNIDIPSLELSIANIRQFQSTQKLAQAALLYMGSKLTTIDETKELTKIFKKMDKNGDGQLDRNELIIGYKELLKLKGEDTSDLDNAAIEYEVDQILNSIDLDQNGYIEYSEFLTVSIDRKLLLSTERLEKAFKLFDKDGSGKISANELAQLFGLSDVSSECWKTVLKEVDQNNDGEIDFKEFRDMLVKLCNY

Chain of Calcium-dependent protein kinase 1 (Plasmodium falciparum (isolate 3D7)) (P62344 whole entry, looked up): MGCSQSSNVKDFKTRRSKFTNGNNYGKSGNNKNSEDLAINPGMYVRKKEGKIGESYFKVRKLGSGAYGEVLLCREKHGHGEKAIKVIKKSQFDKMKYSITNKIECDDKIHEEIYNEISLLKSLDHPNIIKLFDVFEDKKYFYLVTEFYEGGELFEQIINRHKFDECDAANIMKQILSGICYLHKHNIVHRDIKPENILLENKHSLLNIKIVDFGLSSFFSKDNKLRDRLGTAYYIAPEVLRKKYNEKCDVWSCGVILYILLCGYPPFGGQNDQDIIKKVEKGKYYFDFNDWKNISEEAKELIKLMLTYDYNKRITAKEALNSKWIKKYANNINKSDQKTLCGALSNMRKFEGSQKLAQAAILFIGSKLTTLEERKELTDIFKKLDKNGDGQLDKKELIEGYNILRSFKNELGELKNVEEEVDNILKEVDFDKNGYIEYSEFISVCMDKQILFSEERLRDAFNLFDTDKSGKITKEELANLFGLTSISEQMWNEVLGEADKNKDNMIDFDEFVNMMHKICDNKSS
Chain of Protein kinase 7 (PK7), Plasmodium falciparum 3D7 (PF3D7_0213400) (Q7YTF7 1-343): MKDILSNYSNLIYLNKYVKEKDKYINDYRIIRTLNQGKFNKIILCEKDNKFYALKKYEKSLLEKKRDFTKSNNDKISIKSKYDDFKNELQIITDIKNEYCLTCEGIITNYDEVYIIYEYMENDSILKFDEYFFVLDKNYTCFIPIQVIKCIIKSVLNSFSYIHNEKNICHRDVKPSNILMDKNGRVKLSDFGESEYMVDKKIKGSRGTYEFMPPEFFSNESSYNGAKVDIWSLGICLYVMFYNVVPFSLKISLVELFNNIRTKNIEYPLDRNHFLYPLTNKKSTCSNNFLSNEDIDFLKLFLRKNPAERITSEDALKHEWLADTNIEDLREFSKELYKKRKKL
Chain of Plasmodium falciparum protein kinase 6 (PK6, PF3D7_1337100) (Q8IDW1 1-305): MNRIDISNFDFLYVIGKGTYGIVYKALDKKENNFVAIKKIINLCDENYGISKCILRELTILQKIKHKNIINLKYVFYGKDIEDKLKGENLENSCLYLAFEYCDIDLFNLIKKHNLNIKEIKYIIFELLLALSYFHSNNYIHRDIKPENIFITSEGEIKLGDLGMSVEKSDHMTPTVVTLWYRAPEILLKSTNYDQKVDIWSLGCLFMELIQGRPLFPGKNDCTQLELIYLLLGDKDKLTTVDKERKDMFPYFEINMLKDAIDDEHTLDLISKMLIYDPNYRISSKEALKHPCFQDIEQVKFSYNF
Chain of L-lactate dehydrogenase (Plasmodium falciparum (isolate CDC / Honduras)) (Q27743 whole entry, looked up): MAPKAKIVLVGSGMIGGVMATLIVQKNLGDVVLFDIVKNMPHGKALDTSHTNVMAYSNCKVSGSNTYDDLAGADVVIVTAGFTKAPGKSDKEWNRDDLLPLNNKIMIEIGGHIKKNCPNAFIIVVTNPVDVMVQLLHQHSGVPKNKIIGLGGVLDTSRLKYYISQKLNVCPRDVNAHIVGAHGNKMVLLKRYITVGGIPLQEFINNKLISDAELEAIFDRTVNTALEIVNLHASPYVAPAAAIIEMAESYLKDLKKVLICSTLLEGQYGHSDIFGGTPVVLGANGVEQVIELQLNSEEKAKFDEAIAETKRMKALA

Compound	growth inhibition [1]	inhibition [2]	inhibition [3] [%]	growth inhibition [4]	outcome [5]	outcome [6]	outcome [7]	outcome [8]
NC(N)=Nc1nc(-c2ccc(NC(=O)Nc3cccc(-c4csc(N=C(N)N)n4)c3)cc2)cs1	80% (active)	-9%	3	94% (active)	inactive	inactive	inactive	inactive
C[C@@H](CC1CCCCC1)OC(=O)N(C)[C@H]1CCN(C#N)C1	62% (active)	4%	-6	84% (active)	inactive	inactive	inactive	inactive
Cc1ccc(-c2nnc(Nc3ccc(C(=O)N4CCCCC4)cc3)c3ccccc23)cc1S(=O)(=O)NCC1CCCO1 (stereo not given)	99% (active)	-5%	-4	99% (active)	inactive	inactive	inactive	inactive
O=C(NCc1ccccc1)Nc1cccc(-c2cccc(-c3nc4ccc(C(F)(F)F)cc4[nH]3)c2)c1	30%	56% (active)	0	95% (active)	inactive	inactive	inactive	inactive
CS(=O)(=O)c1ccc2c(c1)CCN(CCC1CCC(NC(=O)c3cc4cccc(Br)c4[nH]3)CC1)CC2 (stereo not given)	7%	27%	-8	92% (active)	inactive	inactive	inactive	inactive
CN1CCN(CCCN(Cc2csc(-c3ccc(CNCc4ccccc4)cc3)n2)S(=O)(=O)c2ccccc2)CC1	78% (active)	17%	7	99% (active)	inactive	inactive	inactive	inactive
Nc1nc(N)c2c(Cl)c(CNc3cccc(C(=O)O)c3)ccc2n1	97% (active)	69% (active)	7	93% (active)	inactive	inactive	inactive	inactive
COc1ccc2nc3cc(Cl)ccc3c(Nc3ccc(O)c(CNC(C)C)c3)c2c1	100% (active)	5%	-1	102% (active)	inactive	inactive	inactive	inactive
CCCCCOc1ccc(C(O)C(CN2CCCCC2)c2ccccc2)cc1 (stereo not given)	95% (active)	11%	5	98% (active)	inactive	inactive	inactive	inactive
O=C(Nc1cccc(OC2CCN(Cc3ccc(F)cc3)CC2)c1)c1ccc(C(F)(F)F)cc1	6%	28%	3	94% (active)	inactive	inactive	inactive	inactive
CCCN(CC1CC1)c1ncc(-c2ccccc2CNCc2ccccc2O)cn1	98% (active)	4%	-4	100% (active)	inactive	inactive	inactive	inactive
COc1ccc(O)cc1Cc1cnc2nc(N)nc(N)c2c1C	97% (active)	67% (active)	-2	92% (active)	inactive	inactive	inactive	inactive
COc1ccc(-c2ccc(NC(=O)c3ccc(C#N)cc3)cc2)cc1CN1CCN(C)CC1	49%	21%	1	93% (active)	inactive	inactive	inactive	inactive
COC(=O)c1cccc(CNCc2ccc(-c3ccc(-c4nc5c(C)cccc5[nH]4)s3)cc2)c1	64% (active)	3%	0	101% (active)	inactive	inactive	inactive	inactive
O=C(Nc1ccc(O)c(-c2nc3ccccc3[nH]2)c1)c1ccc([N+](=O)[O-])cc1	45%	-2%	-6	97% (active)	inactive	inactive	inactive	inactive
O=C(/C=C/c1ccc(Cl)cc1)NCCCCCN1CCC(C(=O)Nc2ccc(Cl)cc2)CC1	-1%	27%	8	99% (active)	inactive	inactive	inactive	inactive
CC(=O)Nc1ccc(C(=O)N2CCN(c3ccnc4cc(Cl)ccc34)CC2)cc1	43%	2%	-5	93% (active)	inactive	inactive	inactive	inactive
COc1cc(OC)cc(C(=O)Nc2ccc(Nc3nc(C)cc(N(C)C)n3)cc2)c1	90% (active)	11%	1	100% (active)	inactive	inactive	inactive	inactive
COc1cc(Nc2nccc(Nc3ccc4c(C)[nH]nc4c3)n2)cc2ccccc12	82% (active)	13%	5	102% (active)	inactive	inactive	inactive	inactive
CCN(CCCN1CCCCC1)c1nc(C)cc(Nc2ccc(Cl)cc2)n1	92% (active)	30%	3	98% (active)	inactive	inactive	inactive	inactive

Compound	growth inhibition [1]	inhibition [2]	inhibition [3] [%]	growth inhibition [4]	outcome [5]	outcome [6]	outcome [7]	outcome [8]
OCCN1CCN(C2Cc3ccc(F)cc3Sc3ccc(Cl)cc32)CC1 (stereo not given)	26%	56% (active)	3	98% (active)	inactive	inactive	inactive	inactive
O=C(Nc1cccc(-c2cccc(-c3nc4ccc(F)cc4[nH]3)c2)c1)c1ccncc1	24%	28%	-3	92% (active)	inactive	inactive	inactive	inactive
Cc1[nH]c(C)c(-c2ccc(C(=O)c3ccc(Cl)cc3)cc2)c(=O)c1Br	95% (active)	10%	4	97% (active)	inactive	inactive	inactive	inactive
NC(=O)c1cccc(C(=O)Nc2cccc(-c3cccc(-c4nc5ccc(F)cc5[nH]4)c3)c2)c1	73% (active)	47%	1	100% (active)	inactive	inactive	inactive	inactive
Cc1c(C(=O)N2CCCC(C(F)(F)F)C2)sc2cccc(F)c12 (stereo not given)	89% (active)	-4%	1	99% (active)	inactive	inactive	inactive	inactive
COc1ccc(OCCON)cc1	-3%	0%	-2	98% (active)	inactive	inactive	inactive	inactive
CC(Cc1ccc(OCCCCOc2ccccc2)cc1)NCCc1ccc(Oc2ccccc2)cc1 (stereo not given)	95% (active)	99% (active)	5	89% (active)	inactive	inactive	inactive	inactive
CN(CCCN(C)c1cc(NC(=O)c2ccc(F)cc2)ccn1)Cc1cccc(O)c1	0%	2%	1	90% (active)	inactive	inactive	inactive	inactive
Cc1ccc2nc3ccccc3c(NCCN3CCN(C)CC3)c2c1	6%	19%	-7	101% (active)	inactive	inactive	inactive	inactive
COc1ccccc1CN1CCC(CNC(=O)c2cc(-c3ccc(N(C)C)cc3)cs2)C1 (stereo not given)	16%	17%	-5	82% (active)	inactive	inactive	inactive	inactive
Cc1ccc(NC(=O)c2ccnc(N3CCN(c4ccncc4)CC3)c2)cc1F	12%	43%	-2	94% (active)	inactive	inactive	inactive	inactive
O=C(/C=C/c1ccc(Cl)c(Cl)c1)NC1CCN(Cc2cccc(O)c2)CC1	-1%	-3%	-1	94% (active)	inactive	inactive	inactive	inactive
CC(C)C[C@H](NC(=O)c1ccc(OCCN2CCOCC2)cc1)C(=O)N[C@H](/C=N/N1CCNC1=O)CCc1ccccc1	94% (active)	1%	4	89% (active)	inactive	inactive	inactive	inactive
COc1cc(C(=O)NC2CCc3ccccc32)cc(Cl)c1OC (stereo not given)	60% (active)	12%	-4	85% (active)	inactive	inactive	inactive	inactive
O=C(CCCCCNC(=O)c1ccc(O)c(-c2ccc(Cl)c(Cl)c2)c1)NCc1cccc(C(F)(F)F)c1	10%	2%	2	92% (active)	inactive	inactive	inactive	inactive
CCNc1cc(C(=O)N[C@@H](Cc2ccccc2Cl)[C@H](O)CNC2CCCCC2)cc(N2CCCCS2(=O)=O)c1	97% (active)	6%	0	99% (active)	inactive	inactive	inactive	inactive
O=C(Nc1ccccc1)Nc1cccc(-c2cccc(-c3nc4ccc(F)cc4[nH]3)c2)c1	41%	38%	4	99% (active)	inactive	inactive	inactive	inactive
O=C(Nc1nccs1)c1cn(-c2ccccc2)nc1-c1ccc(Cl)s1	18%	9%	0	96% (active)	inactive	inactive	inactive	inactive
Cc1cc(C(=O)Nc2nc(-c3ccccn3)nc3ccsc23)no1	90% (active)	44%	0	98% (active)	inactive	inactive	inactive	inactive
Cc1cc(CN2CCC(C(=O)Nc3ccc(-c4nc5ccccc5[nH]4)cc3)CC2)oc1C	9%	-7%	-4	95% (active)	inactive	inactive	inactive	inactive

— PubChem BioAssay
